From the supplement of paper PMC4466140

How the values were obtained:
Assay in all cases: SPOT peptide array binding signal intensity (averaged, normalized) (arbitrary units (background-subtracted, floor 0; scale differs between SH3 domains)); higher = stronger binding of the SH3 domain to the peptide
AgAbp1 = target: AgAbp1
In short: (§1)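 GST-SH3 fusions from four yeast species, purified on glutathione Sepharose, were incubated at 10 μg/ml overnight at 4°C on membranes of synthetic 15-mer peptides in which cysteines were replaced with serines. Binding signal is the normalized, background-subtracted spot intensity averaged over replicates, in domain-specific arbitrary units.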

AgBbc1 = target: AgBbc1
In short: as §1

AgBem1-D1 = target: AgBem1-D1
In short: as §1

AgBzz1-D1 = target: AgBzz1-D1
In short: as §1

AgBzz1-D2 = target: AgBzz1-D2
In short: as §1

AgCyk3 = target: AgCyk3
In short: as §1

AgFus1 = target: AgFus1
In short: as §1

AgHof1 = target: AgHof1
In short: as §1

AgHse1 = target: AgHse1
In short: as §1

AgLsb1 = target: AgLsb1
In short: as §1

AgLsb4 = target: AgLsb4
In short: as §1

AgMyo5 = target: AgMyo5
In short: as §1

AgNbp2 = target: AgNbp2
In short: as §1

AgRvs167 = target: AgRvs167
In short: as §1

AgSho1 = target: AgSho1
In short: as §1

AgSla1-D1-D2 = target: AgSla1-D1-D2
In short: as §1

AgSla1-D3 = target: AgSla1-D3
In short: as §1

CaAbp1-D1 = target: CaAbp1-D1
In short: as §1

CaAbp1-D2 = target: CaAbp1-D2
In short: as §1

CaBbc1 = target: CaBbc1
In short: as §1

CaBem1-D1 = target: CaBem1-D1
In short: as §1

CaBzz1-D1 = target: CaBzz1-D1
In short: as §1

CaBzz1-D2 = target: CaBzz1-D2
In short: as §1

CaCyk3 = target: CaCyk3
In short: as §1

CaFus1 = target: CaFus1
In short: as §1

CaHof1 = target: CaHof1
In short: as §1

CaHse1 = target: CaHse1
In short: as §1

CaLsb1 = target: CaLsb1
In short: as §1

CaLsb4 = target: CaLsb4
In short: as §1

CaMyo5 = target: CaMyo5
In short: as §1

CaNbp2 = target: CaNbp2
In short: as §1

CaRvs167 = target: CaRvs167
In short: as §1

CaRvs167-3 = target: CaRvs167-3
In short: as §1

CaSho1 = target: CaSho1
In short: as §1

CaSla1-D1-D2 = target: CaSla1-D1-D2
In short: as §1

CaSla1-D3 = target: CaSla1-D3
In short: as §1

ScAbp1 = target: ScAbp1
In short: as §1

ScBbc1 = target: ScBbc1
In short: as §1

ScBem1-D1 = target: ScBem1-D1
In short: as §1

ScBzz1-D1 = target: ScBzz1-D1
In short: as §1

ScBzz1-D2 = target: ScBzz1-D2
In short: as §1

ScCyk3 = target: ScCyk3
In short: as §1

ScFus1 = target: ScFus1
In short: as §1

ScHof1 = target: ScHof1
In short: as §1

ScHse1 = target: ScHse1
In short: as §1

ScLsb1 = target: ScLsb1
In short: as §1

ScLsb2 = target: ScLsb2
In short: as §1

ScLsb3 = target: ScLsb3
In short: as §1

ScLsb4 = target: ScLsb4
In short: as §1

ScMyo3 = target: ScMyo3
In short: as §1

ScMyo5 = target: ScMyo5
In short: as §1

ScNbp2 = target: ScNbp2
In short: as §1

ScPex13 = target: ScPex13
In short: as §1

ScRvs167 = target: ScRvs167
In short: as §1

ScSho1 = target: ScSho1
In short: as §1

ScSla1-D1-D2 = target: ScSla1-D1-D2
In short: as §1

ScSla1-D3 = target: ScSla1-D3
In short: as §1

SpAbp1-D1 = target: SpAbp1-D1
In short: as §1

SpBbc1 = target: SpBbc1
In short: as §1

SpBzz1-D1 = target: SpBzz1-D1
In short: as §1

SpBzz1-D2 = target: SpBzz1-D2
In short: as §1

SpCyk3 = target: SpCyk3
In short: as §1

SpHof1 = target: SpHof1
In short: as §1

SpHof1-2 = target: SpHof1-2
In short: as §1

SpHof1-3 = target: SpHof1-3
In short: as §1

SpHse1 = target: SpHse1
In short: as §1

SpLsb1 = target: SpLsb1
In short: as §1

SpLsb4 = target: SpLsb4
In short: as §1

SpMyo1 = target: SpMyo1
In short: as §1

SpNbp2 = target: SpNbp2
In short: as §1

SpPex13 = target: SpPex13
In short: as §1

SpRvs167 = target: SpRvs167
In short: as §1

SpSla1-D1-D2 = target: SpSla1-D1-D2
In short: as §1

SpSla1-D3 = target: SpSla1-D3
In short: as §1

B1: unnamed (peptide)
chain: RRASLFPRDPKRLRP
AgAbp1
  SPOT peptide array binding signal intensity: 89.5
AgBbc1
  SPOT peptide array binding signal intensity: 87.5
AgBem1-D1
  SPOT peptide array binding signal intensity: 169
AgBzz1-D1
  SPOT peptide array binding signal intensity: 87
AgBzz1-D2
  SPOT peptide array binding signal intensity: 49
AgCyk3
  SPOT peptide array binding signal intensity: 3
AgFus1
  SPOT peptide array binding signal intensity: 223
AgHof1
  SPOT peptide array binding signal intensity: 22.2
AgHse1
  SPOT peptide array binding signal intensity: 1070
AgLsb1
  SPOT peptide array binding signal intensity: 1
AgLsb4
  SPOT peptide array binding signal intensity: 112
AgMyo5
  SPOT peptide array binding signal intensity: 2.5
AgNbp2
  SPOT peptide array binding signal intensity: 107
AgRvs167
  SPOT peptide array binding signal intensity: 0.5
AgSho1
  SPOT peptide array binding signal intensity: 67.5
AgSla1-D1-D2
  SPOT peptide array binding signal intensity: 116
AgSla1-D3
  SPOT peptide array binding signal intensity: 7.5
CaAbp1-D1
  SPOT peptide array binding signal intensity: 520
CaAbp1-D2
  SPOT peptide array binding signal intensity: 362
CaBbc1
  SPOT peptide array binding signal intensity: 304
CaBem1-D1
  SPOT peptide array binding signal intensity: 83
CaBzz1-D1
  SPOT peptide array binding signal intensity: 131
CaBzz1-D2
  SPOT peptide array binding signal intensity: 128
CaCyk3
  SPOT peptide array binding signal intensity: 39
CaFus1
  SPOT peptide array binding signal intensity: 724
CaHof1
  SPOT peptide array binding signal intensity: 1.5
CaHse1
  SPOT peptide array binding signal intensity: 13.2
CaLsb1
  SPOT peptide array binding signal intensity: 0.25
CaLsb4
  SPOT peptide array binding signal intensity: 58.5
CaMyo5
  SPOT peptide array binding signal intensity: 4.5
CaNbp2
  SPOT peptide array binding signal intensity: 464
CaRvs167
  SPOT peptide array binding signal intensity: 8.67
CaRvs167-3
  SPOT peptide array binding signal intensity: 80.2
CaSho1
  SPOT peptide array binding signal intensity: 430
CaSla1-D1-D2
  SPOT peptide array binding signal intensity: 87.5
CaSla1-D3
  SPOT peptide array binding signal intensity: ≤ 0
ScAbp1
  SPOT peptide array binding signal intensity: 284
ScBbc1
  SPOT peptide array binding signal intensity: 18.2
ScBem1-D1
  SPOT peptide array binding signal intensity: 173
ScBzz1-D1
  SPOT peptide array binding signal intensity: 30.5
ScBzz1-D2
  SPOT peptide array binding signal intensity: 104
ScCyk3
  SPOT peptide array binding signal intensity: 108
ScFus1
  SPOT peptide array binding signal intensity: 282
ScHof1
  SPOT peptide array binding signal intensity: 4
ScHse1
  SPOT peptide array binding signal intensity: 1890
ScLsb1
  SPOT peptide array binding signal intensity: 14.5
ScLsb2
  SPOT peptide array binding signal intensity: 1
ScLsb3
  SPOT peptide array binding signal intensity: 248
ScLsb4
  SPOT peptide array binding signal intensity: 4.5
ScMyo3
  SPOT peptide array binding signal intensity: 0.5
ScMyo5
  SPOT peptide array binding signal intensity: 2
ScNbp2
  SPOT peptide array binding signal intensity: 308
ScPex13
  SPOT peptide array binding signal intensity: ≤ 0
ScRvs167
  SPOT peptide array binding signal intensity: 16.3
ScSho1
  SPOT peptide array binding signal intensity: 992
ScSla1-D1-D2
  SPOT peptide array binding signal intensity: 1000
ScSla1-D3
  SPOT peptide array binding signal intensity: 20
SpAbp1-D1
  SPOT peptide array binding signal intensity: 152
SpBbc1
  SPOT peptide array binding signal intensity: 7
SpBzz1-D1
  SPOT peptide array binding signal intensity: 609
SpBzz1-D2
  SPOT peptide array binding signal intensity: ≤ 0
SpCyk3
  SPOT peptide array binding signal intensity: 1
SpHof1
  SPOT peptide array binding signal intensity: 184
SpHof1-2
  SPOT peptide array binding signal intensity: 44.5
SpHof1-3
  SPOT peptide array binding signal intensity: 352
SpHse1
  SPOT peptide array binding signal intensity: 420
SpLsb1
  SPOT peptide array binding signal intensity: 4.25
SpLsb4
  SPOT peptide array binding signal intensity: 98
SpMyo1
  SPOT peptide array binding signal intensity: 2
SpNbp2
  SPOT peptide array binding signal intensity: 348
SpPex13
  SPOT peptide array binding signal intensity: 17
SpRvs167
  SPOT peptide array binding signal intensity: 11.3
SpSla1-D1-D2
  SPOT peptide array binding signal intensity: ≤ 0
SpSla1-D3
  SPOT peptide array binding signal intensity: 19

B2: unnamed (peptide)
chain: TPRLSLPRLPNKHHW
AgAbp1
  SPOT peptide array binding signal intensity: 88
AgBbc1
  SPOT peptide array binding signal intensity: 1.5
AgBem1-D1
  SPOT peptide array binding signal intensity: ≤ 0
AgBzz1-D1
  SPOT peptide array binding signal intensity: 12.5
AgBzz1-D2
  SPOT peptide array binding signal intensity: 23.5
AgCyk3
  SPOT peptide array binding signal intensity: ≤ 0
AgFus1
  SPOT peptide array binding signal intensity: 15.5
AgHof1
  SPOT peptide array binding signal intensity: 685
AgHse1
  SPOT peptide array binding signal intensity: 271
AgLsb1
  SPOT peptide array binding signal intensity: 1
AgLsb4
  SPOT peptide array binding signal intensity: 33.5
AgMyo5
  SPOT peptide array binding signal intensity: ≤ 0
AgNbp2
  SPOT peptide array binding signal intensity: 26
AgRvs167
  SPOT peptide array binding signal intensity: 2.67
AgSho1
  SPOT peptide array binding signal intensity: 274
AgSla1-D1-D2
  SPOT peptide array binding signal intensity: 7
AgSla1-D3
  SPOT peptide array binding signal intensity: ≤ 0
CaAbp1-D1
  SPOT peptide array binding signal intensity: 314
CaAbp1-D2
  SPOT peptide array binding signal intensity: 675
CaBbc1
  SPOT peptide array binding signal intensity: 30.2
CaBem1-D1
  SPOT peptide array binding signal intensity: ≤ 0
CaBzz1-D1
  SPOT peptide array binding signal intensity: ≤ 0
CaBzz1-D2
  SPOT peptide array binding signal intensity: 34.5
CaCyk3
  SPOT peptide array binding signal intensity: ≤ 0
CaFus1
  SPOT peptide array binding signal intensity: 50.5
CaHof1
  SPOT peptide array binding signal intensity: 1
CaHse1
  SPOT peptide array binding signal intensity: 73
CaLsb1
  SPOT peptide array binding signal intensity: ≤ 0
CaLsb4
  SPOT peptide array binding signal intensity: 70
CaMyo5
  SPOT peptide array binding signal intensity: ≤ 0
